# Experimental data reported in PubChem BioAssay (NCATS).
# Inconclusive results are not listed. Active and inactive are the calls of the source. The call rests on the fitted dose curve; in most records, active means well fitted inhibition curve with a large enough effect; inconclusive means small, poorly fitted or top-dose-only effect; inactive means flat fitted curve, though single readings scatter.
# Tested on: KB-3-1
# Assay: Cytotoxic Profiling of Annotated Libraries Using Quantitative High-Throughput Screening (AID 1296008); further: nearly all actives have a fitted effect of over 60% in size
# Conditions: Five cell lines viability, CellTiter-Glo ATP luminescence, 48-72 h; max response: stronger effect = lower value
# Outline: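 Cells exposed to compounds for 48 or 72 hr at 37 degrees Celsius. Viability read as ATP-coupled luminescence with CellTiter-Glo after 10 min at room temperature.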
# On the % scale 0 is the no-effect control and ±100 the full control effect; potency means the concentration at half of the fitted maximal effect.
SMILES,max response,Potency,outcome
CC1=C(C(=O)O)/C(=C\CO[C@@H]2O[C@H](CO)[C@@H](O)[C@H](O)[C@H]2O)C(OC(=O)/C=C/c2ccc(O)cc2)C1 (some centres not stated),8.61% (inactive),–,–
O=C(CCc1ccccc1)N1CCC(O)(Cn2cnc3cc(Cl)ccc3c2=O)CC1,-17% (inactive),–,–
C[C@@H]1O[C@@H](O[C@@H]2[C@@H](O)[C@H](O[C@H]3CC[C@@]4(C)C(CC[C@]5(C)C4CC=C4[C@@H]6CC(C)(C)CC[C@]6(C(=O)O[C@@H]6O[C@H](CO)[C@@H](O)[C@H](O)[C@H]6O)CC[C@]45C)C3(C)C)O[C@H](C(=O)O)[C@H]2O)[C@H](O)[C@H](O)[C@H]1O (some centres not stated),4.23% (inactive),–,–
c1ccc(N2CCN(CCc3nn[nH]n3)CC2)cc1,7.49% (inactive),–,–
C=C[C@@](C)(O)CC/C=C(\C)C(=O)O[C@@H]1[C@@H]2O[C@]2(C)[C@H]2[C@H](O[C@@H]3O[C@H](CO)[C@@H](O)[C@H](O)[C@H]3O)OC=C[C@@]12O,-1.11% (inactive),–,–
CNC(=O)c1ccccc1Nc1nc(Nc2ccc(N3CCNCC3)cc2)ncc1Cl,–,25.9 nM (active),–
CCCC(=O)C1CCN(c2ncnc3c2CN(C(=O)c2ccc(-c4ccccc4)cc2)CC3)CC1,-16.8% (inactive),–,–
CC(C)[C@H]1CC[C@@]2(O)COC(=O)[C@H]2[C@@H]1/C=C(\CO)C(=O)O,0.265% (inactive),–,–
C[C@@H]1O[C@@H](O[C@@H]2CO[C@@H](O[C@H]3CC[C@@]4(C)C(CC[C@]5(C)C4CC=C4[C@@H]6CC(C)(C)CC[C@]6(C(=O)O[C@@H]6O[C@H](CO)[C@@H](O)[C@H](O)[C@H]6O)CC[C@]45C)[C@]3(C)CO)[C@H](O)[C@H]2O[C@@H]2O[C@H](CO)[C@@H](O)[C@H](O)[C@H]2O)[C@H](O)[C@H](O)[C@H]1O (some centres not stated),–,–,inactive
COc1cc(OC)c(/C=C/S(=O)(=O)Cc2ccc(OC)c(NCC(=O)O)c2)c(OC)c1,–,206 nM (active),–
COc1ccc(CC2NCCc3c2[nH]c2ccc(C)cc32)cc1OC (configuration not stated),-15.3% (inactive),–,–
C=CC[C@]12C[C@@H](OC)C(=O)C(OC)=C1O[C@@H](c1cc(OC)c3c(c1)OCO3)[C@@H]2C,-1.19% (inactive),–,–
